Assay outcomes as filed in PubChem BioAssay.
In the library only some 1.2% were active in any assay of this set; here they are far more common.
S aureus QS inh: S. aureus quorum sensing inhibitors, primary screen, RNAIII-GFP reporter, flow cytometry. S. aureus RN6390 RNAIII-GFP reporter, AIP-induced, flow cytometry 3 h. AID 527, 2006. 24,000 compounds, 0.3% hits. inhibition, % at 2 µM;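 active = share of bacteria positive for the green fluorescent reporter and its mean brightness both inhibited by 50% or more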;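 also: 0% = AIP-stimulated control and 100% = unstimulated bacteria without AIP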
FPR ligand: human FPR ligands by binding competition, primary screen, cell-based, FPRL1 counter-screen, flow cytometry | 24,000 compounds, 0.74% hits | fMet-Leu-Phe receptor (Homo sapiens), P21462 | inhibition, % (concentration not given with the values) | AID 440, 2006 | FPR-expressing cells, fluorescent ligand binding;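 also: 0% = buffer wells and 100% = receptor blocker peptide wells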
FPRL1 binder: human FPRL1 ligands by binding competition, primary screen, cell-based, FPR counter-screen, flow cytometry | inhibition, % (no concentration beside the values) | N-formyl peptide receptor 2 (Homo sapiens), P25090 | FPRL1-expressing cells, fluorescent ligand binding inhibition | 24,000 compounds, 0.3% hits;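 also: 0% = buffer alone and 100% = receptor blocker peptide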
Target sequence (P25090 whole entry, looked up): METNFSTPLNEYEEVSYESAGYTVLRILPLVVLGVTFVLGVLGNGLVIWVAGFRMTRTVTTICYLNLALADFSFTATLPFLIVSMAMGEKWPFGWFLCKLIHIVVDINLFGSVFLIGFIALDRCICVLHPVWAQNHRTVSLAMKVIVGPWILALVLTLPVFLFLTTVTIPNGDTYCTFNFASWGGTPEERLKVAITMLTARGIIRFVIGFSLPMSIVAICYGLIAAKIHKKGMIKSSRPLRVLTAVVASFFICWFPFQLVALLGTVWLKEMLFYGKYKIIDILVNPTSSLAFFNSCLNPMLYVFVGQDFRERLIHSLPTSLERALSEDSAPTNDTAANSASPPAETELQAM
An asterisk follows results filed as active; x = no result given; ! = not confirmed by another sample. Rule as the data show it, unless noted: active = inhibition above about 30%; inconclusive = no clear call, values can overlap the other calls; inactive = below that.

SMILES | S aureus QS inh | FPR ligand | FPRL1 binder
CCC(C)(C(=O)NC1CCCC1)N(CC1CCCO1)C(=O)c1ccc2c(c1)OCO2 (stereo not given) | 0 | 37* | 2
CC1(C)S[C@@H]2[C@H](NC(=O)C(C(=O)O)c3ccccc3)C(=O)N2[C@H]1C(=O)O (stereo not given in full) | -4 | 9 | 8
Cc1cc(NC(=O)C2CCCN(S(=O)(=O)c3cnc[nH]3)C2)ccc1Br (stereo not given) | 4 | -6 | 0
CC1CCN(S(=O)(=O)c2ccc3c(c2)oc(=O)n3CC(=O)NCc2ccc3c(c2)OCO3)CC1 | 67* | 39* | -4
COc1ccc(-c2nnc(Nc3nc4c(OC)cccc4s3)o2)cc1 | -3 | 52* | 3
COCCCN1C(=O)C(=O)/C(=C(/O)c2ccccc2)C1c1ccc2c(c1)OCO2 (stereo not given) | x | 54* | 0
COc1ccc(OC)c(Nc2nc(-c3cccs3)cs2)c1 | 8 | -4 | 1
COc1ccc2c(=O)c(-c3ccccc3C)c(C)oc2c1 | x | -6 | -4
Cc1cc(=O)n2nc(N3CCC(C(=O)NCCC4=CCCCC4)CC3)sc2n1 | 0 | -2 | -6
COc1cc(OC)cc(-c2nnc(Nc3nc4c(F)cccc4s3)o2)c1 | 0 | 3 | 1
CCOC(=O)C1CCN(c2c(NC3CCCc4ccccc43)c(=O)c2=O)CC1 (stereo not given) | -3 | 1 | -3
Cc1nc(C)c(C(=O)C2=C(O)C(=O)N(CCCn3ccnc3)C2c2ccc(Cl)cc2)s1 (stereo not given) | x | 38* | 24
Cc1ccccc1C(=O)N1CCC(C(=O)Nc2ccc3c(c2)OCO3)CC1 | 0 | x | x
CCCn1cnc2c(cnn2-c2ccc(F)cc2)c1=O | 0 | 0 | -2
CCCCOc1cc(C(=O)NCCN(CC)CC)c2ccccc2n1 | 4 | 49*! | 0
CCC(C(=O)Nc1ccccc1OC)n1c(C(=O)OC)cc2ccsc21 (stereo not given) | 1 | -2 | -5
Cc1ccc(C2C(C(=O)c3sc(C)nc3C)=C(O)C(=O)N2CCN2CCOCC2)o1 (stereo not given) | x | 35* | 26
CC(=O)N1CCc2cc(S(=O)(=O)NCCN3CCC(C)CC3)ccc21 | -2 | -2 | 0
Cc1ccc(S(=O)(=O)c2c(C)nn(C(C)(C)C)c2OC(=O)c2ccco2)cc1 | -19 | 0 | -2
CCOc1cc(NC(=O)c2ccco2)c(OCC)cc1NC(=O)CCc1ccc(OC)cc1 | -2 | 33* | 1
Fc1cccc2sc(Nc3nnc(-c4ccccc4)o3)nc12 | 3 | 2 | 4
CN(C)CCCNC(CC(=O)Nc1ccc(Cl)cc1)C(=O)O (stereo not given) | 0 | -5 | 0
CC1(C)SC2[C@H](NC(=O)C(NC(=O)N3CCNC3=O)c3ccccc3)C(=O)N2C1C(=O)O (stereo not given in full) | -13 | 1 | 2
CC(C)C(=O)N1CCN(c2nc(-c3ccccc3)c3c(c2C#N)CCCC3)CC1 | 57* | -5 | -5
Cc1ccc(S(=O)(=O)c2c(C)nn(C(C)(C)C)c2OC(=O)c2ccc(Br)o2)cc1 | 52* | -4 | 10
SMILES | S aureus QS inh | FPR ligand | FPRL1 binder
O=C(Nc1ccc(-c2noc(-c3cccs3)n2)cc1)c1cccnc1 | 0 | -4 | -2
CCOc1cc(C2C(C(=O)c3ccco3)=C(O)C(=O)N2CCc2ccccc2)ccc1O (stereo not given) | x | 86* | -4
Cc1ccsc1C1C2=C(CC(C)(C)CC2=O)Nc2ncnn21 (stereo not given) | -2 | 36* | 2
CCOc1cccc(/C(O)=C2/C(=O)C(=O)N(CCOC)C2c2ccc(C)o2)c1 (stereo not given) | x | 51* | -11
COc1ccccc1C1/C(=C(/O)c2ccccc2)C(=O)C(=O)N1CCO (stereo not given) | -2 | 51* | -2
O=C(Cn1cnc2c(cnn2-c2ccc(F)cc2)c1=O)OCc1ccccc1 | -1 | 40* | 54*
Cc1ccc(OC(=O)NC2CCS(=O)(=O)C2)cc1C (stereo not given) | 0 | -1 | -2
O=C(NCCCN1CCCC1)c1cccc(N2CCCC2=O)c1 | 1 | 0 | -1
O=C(CNS(=O)(=O)c1cccs1)N1CCc2ccccc2C1 | -3 | 2 | 3
COc1ccc(CCNC(=O)C2CCN(S(=O)(=O)c3cc(OC)ccc3OC)CC2)cc1 | 4 | 1 | -1
O=C1CCC(c2ccccc2)N1C(=O)c1cccnc1 (stereo not given) | 0 | 3 | 9
CCOC(=O)c1c(NC(=O)c2cc(C3CC3)on2)sc(C(C)=O)c1C | 4 | -2 | -1
COc1ccccc1-n1nnnc1SCc1cc2c(cc1Br)OCO2 | 0 | -5 | -1
CCOC(=O)c1oc2cc(O)ccc2c(=O)c1-c1ccccc1OC | x | 34* | 24
Cc1cc(NC(=O)C2CCCC2)nc2c1c(=O)oc1ccccc12 | 54* | -2 | -13
CCn1c(=O)cc(SCC(=O)N2CCN(c3ccccc3OC)CC2)c2ccccc21 | 0 | -4 | 0
CCOC(=O)c1c(NC(=O)C2C3CCC(O3)C2C(=O)O)sc(C)c1-c1ccc(C)cc1 (stereo not given) | x | 46* | -4
CCCCN(CC)CCNC(=O)c1cc2c(C)nc3ccccc3c2o1 | 1 | -3 | -1
Cc1cc(NC(=O)C2COc3ccccc3O2)no1 (stereo not given) | -8 | -6 | 0
O=C(c1ccc(CS(=O)(=O)c2ccccc2)o1)N1CCN(c2ncccn2)CC1 | 8 | 0 | -6
CCn1cc(C(=O)NC2CCCC2)c(=O)c2cc(S(=O)(=O)N3CCOCC3)ccc21 | 8 | 2 | -2
CCN1CCCC1CNC(=O)c1cc2c(C)nc3ccccc3c2o1 (stereo not given) | -3 | 2 | 4
Cn1c(=O)oc2cc(S(=O)(=O)N3CCC(C(=O)NCc4cccs4)CC3)ccc21 | -3 | 1 | 6
CCN(CCCNC(=O)C1CCCN(S(=O)(=O)c2cnc[nH]2)C1)c1ccccc1 (stereo not given) | -1 | -1 | -6
Cc1cccc(N2CCN(C(=O)c3cc4c(C)nc5ccccc5c4o3)CC2)c1C | 6 | 4 | 6
SMILES | S aureus QS inh | FPR ligand | FPRL1 binder
CN(C)c1ccc(C2C3C(=O)NC(=O)C3ON2c2ccc(Cl)cc2)cc1 (stereo not given) | 2 | 1 | -5
CC(=O)NC(Cc1cc(C)ccc1C)C(=O)N1CCN(C(=O)Nc2ccc(C(C)=O)cc2)CC1 (stereo not given) | 0 | 35* | 7
CCCCN(C)C(=O)c1oc2ccc(S(=O)(=O)N3CCCCCC3)cc2c1C | 1 | 2 | -10
COc1ccc(-n2c(Cc3cccn3C)nnc2SCC(=O)Nc2ccccc2)cc1 | -4 | 4 | 2
Cc1ccc(C2/C(=C(/O)c3ccccc3)C(=O)C(=O)N2CCN2CCOCC2)o1 (stereo not given) | x | -5 | 0
COc1ccc(Oc2c(C)oc3cc(OC(=O)N4CCOCC4)ccc3c2=O)cc1 | -1 | 1 | 6
Cc1ccc(-c2noc(CCC(=O)NCCN3CCc4ccccc4C3)n2)cc1 | -4 | -5 | -2
CCOC(=O)c1c(NC(=O)c2cc(C3CC3)on2)sc2c1CCCC2 | -2 | 10 | 58*
